# Records with an inconclusive call do not appear. Activity calls are given as the source filed them. How the source made its calls: active means hit-call score of the fitted dose curve at least 0.9, where 1 is the maximum; inconclusive means response in the unintended direction; inactive means score below 0.9.
# Test: ATG_M_32_XSP2: Attagene TRANS-FACTORIAL Multi-Species (XSP2) HepG2 Assay for M19 Transcription Factor (Internal Marker) (AID 2283826)
# Procedure: ATG_XSP2_multi-species_TRANS is a cell-based, multiplexed assay created by modifying the existing Attagene TRANS-FACTORIAL system to include a panel of nuclear receptors from some or all the following species: human (Homo sapiens), mouse (Mus musculus), frog (Xenopus laevis), zebrafish (Danio rerio), chicken (Gallus gallus), and turtle (Chrysemys picta). The ECOTOX-FACTORIAL format uses HepG2, a human liver cell line, with measurements taken at 24 hours after chemical dosing in a 24-well plate. Xsp2 included 3 nM 6-alpha-fluorotestosterone and 1.5 nM norgestrel to stimulate the androgen receptor.ATG_M_32_XSP2 is one of 29 assay components measured or calculated from the ATG_XSP2_multi-species_TRANS assay. It is designed to make measurements of mRNA induction, a form of inducible reporter, as detected with fluorescence intensity signals by Reverse transcription polymerase chain reaction (RT-PCR) and Capillary electrophoresis technology.This assay endpoint, ATG_M_32_XSP2, was analyzed in the positive analysis fitting direction relative to DMSO as the negative control and baseline of activity. Using a type of inducible reporter, measures of mRNA for gain-of-signal activity can be used to understand the background control at the transcription factor-level as they relate to the gene. Furthermore, this assay endpoint can be referred to as a secondary readout, because this assay has produced multiple assay endpoints where this one serves a background control function. To generalize the intended target to other relatable targets, this assay endpoint is annotated to the background measurement intended target family, where the subfamily is internal marker.
# Human liver HepG2 cells are transiently transfected with multiple reporter transcription units (MRTUs) in 6-well plates using FuGene 6 reagent (Roche; 3 ml FuGene/1 mg DNA). The MRTU constructs are regulated by a cis-regulating element (promoter). […] A major difference between the CIS and TRANS system is that in CIS activities of endogenous TFs are measured, whereas the TRANS assay evaluates changes in activities of exogenous, chimeric NR-Gal4 proteins. […] At the end of 24 hour incubation, total RNA was isolated using TriZol reagent (Invitrogen). The isolated RNA is then reverse-transcribed using oligo(dT) primer and Mo-MLV reverse transcriptase (Invitrogen) with DNAse I (Ambion) treatment for 30 min. The one-tenth of the produced cDNA was amplified by PCR using Taq DNA polymerase (Invitrogen) and two reporter sequence-specific primers. The PCR products were fluorescently labeled by primer extension with 6-arboxyfluorescein (6-FAM) 5'-labeled reporter sequence-specific primer (2 min at 95 C, 20 s at 68 C and 10 min at 72 C) and these products were digested with 5U of HpaI (New England Biolabs) for 2h at 37 C. The fragments were purified using Qiaquick PCR columns (Qiagen), analyzed on an ABI 3130xL genetic analyzer (Applied Biosystems) with peak positions identified by using a set of X-rhodamine (ROX)-labeled MapMarker1000 molecular weight standards (BioVentures). The raw capillary electrophoresis data was processed using Attagraph software (Attagene).
SMILES,outcome,AC50
C=C1C[C@H]2[C@@H]3C=C(C)C4=CC(=O)CC[C@]4(C)[C@H]3CC[C@]2(C)[C@@]1(OC(C)=O)C(C)=O,inactive,
CCCCCCCCCCCCc1ccc(O)cc1,inactive,
O=C(c1ccc(O)cc1)c1ccc(O)cc1O,inactive,
Cc1oc(-c2ccccc2)nc1CCOc1ccc(C[C@H](Nc2ccccc2C(=O)c2ccccc2)C(=O)O)cc1,inactive,
O=c1c(-c2ccc(O)cc2)coc2cc(O)ccc12,inactive,
Oc1ccccc1Cc1ccccc1O,inactive,
N#Cc1ccc(C2CCCc3cncn32)cc1 (stereo not given),inactive,
c1ccc2c(c1)ccc1ccccc12,inactive,
c1ccc(B(c2ccccc2)c2ccccc2)cc1,inactive,
Cc1c2ccccc2c(C)c2c1ccc1ccccc12,inactive,
CC(C)(c1cc(Cl)c(O)c(Cl)c1)c1cc(Cl)c(O)c(Cl)c1,inactive,
Clc1nc(Cl)c(Cl)c(Cl)c1Cl,inactive,
CC(C)(c1ccc(O)cc1)c1ccc(O)cc1,inactive,
CCN(CC)CCOc1ccc(C(=C(Cl)c2ccccc2)c2ccccc2)cc1,inactive,
CC(C)CCCCCCc1ccc(O)cc1,inactive,
CC(C)CCCCCCCOC(=O)c1ccccc1C(=O)OCCCCCCCC(C)C,inactive,
Oc1ccc(C(c2ccc(O)cc2)C(Cl)(Cl)Cl)cc1,inactive,
CC(C)(c1cc(Br)c(O)c(Br)c1)c1cc(Br)c(O)c(Br)c1,inactive,
CC(C)(C)NC(=O)[C@H]1CC[C@H]2[C@@H]3CC[C@H]4NC(=O)C=C[C@]4(C)[C@H]3CC[C@]12C,inactive,
C=CCc1cc(S(=O)(=O)c2ccc(O)c(CC=C)c2)ccc1O,inactive,

SMILES,outcome,AC50
O=C(O)Cc1cc(I)c(Oc2cc(I)c(O)c(I)c2)c(I)c1,inactive,
CC(=O)c1cc2c(cc1C)C(C)(C)C(C)CC2(C)C (stereo not given),inactive,
COc1ccc(C(=O)c2ccccc2)c(O)c1,inactive,
CCC(C)(C)C1CCC(O)CC1 (stereo not given),inactive,
O=P(OC(CCl)CCl)(OC(CCl)CCl)OC(CCl)CCl,inactive,
C#C[C@]1(O)CC[C@H]2[C@@H]3CCC4=CC(=O)CC[C@@H]4[C@H]3CC[C@@]21CC,inactive,
C=CCOC(Cn1ccnc1)c1ccc(Cl)cc1Cl (stereo not given),inactive,
CCCCCCCCCCCCN,inactive,
CCCCC(CC)CN1C(=O)C2C3C=CC(C3)C2C1=O (stereo not given),,174 µM (active)
Oc1ccc2cc(SSc3ccc4cc(O)ccc4c3)ccc2c1,inactive,
CC/C(=C(\c1ccccc1)c1ccc(OCCN(C)C)cc1)c1ccccc1,inactive,
C(=C(c1ccccc1)c1ccccc1)c1ccccc1,inactive,
CCCCC(CC)COC(=O)c1ccc(O)cc1 (stereo not given),inactive,
N[C@@H](Cc1cc(I)c(Oc2ccc(O)c(I)c2)c(I)c1)C(=O)O,inactive,
Cc1c(C)c2c(c(C)c1O)CCC(C)(COc1ccc(CC3SC(=O)NC3=O)cc1)O2 (stereo not given),inactive,
O=C(Oc1ccccc1)c1ccc(O)cc1,inactive,
O=c1cc(-c2ccccc2)oc2cc(O)cc(O)c12,inactive,
CCN(Cc1c(F)cccc1Cl)c1c([N+](=O)[O-])cc(C(F)(F)F)cc1[N+](=O)[O-],inactive,
Oc1ccc2c(c1)-c1ccccc1C2,inactive,
O=C(O)Cc1cc(I)c(Oc2ccc(O)c(I)c2)c(I)c1,inactive,

# Source: PubChem BioAssay (EPA / NIEHS)
